This note sets out measurements from PubChem BioAssay.

The structures appear in SMILES notation.

The experiment in a line: probe aInhba binding on compound microarray – biochemical, small-molecule microarray, 635/667 nm fluorescence, primary screen (AID 1148).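 Also: score merges 667nm spot fluorescence with signal-to-noise for antibody binding to printed compounds.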 The following applies: higher = more signal.
On to `Cc1ccccc1C(O)C1C=CC2C(=O)N(c3ccccc3)C(=O)C2N1Nc1ccccc1F` (stereo not given), for which the composite z-score is 0.0569.
Then `COC(=O)[C@@]1(CCS(=O)(=O)c2ccccc2)N=C(c2ccc(OCCCO)cc2)O[C@H]1c1ccccc1N=[N+]=[N-]`, with 0.0519.
Then `C=C(CCCC)C(=O)CC[C@H](OC(=O)c1cccnc1)c1ccc(CO)o1`, with 0.212.
Then `COCCOC(=O)N1C(=O)[C@@]2(c3cc(C#CC4(O)CCCCCC4)ccc31)[C@H](c1ccc(OCCO)cc1)N1[C@H](c3ccccc3)[C@H](c3ccccc3)OC(=O)[C@H]1[C@@H]2C(N)=O`, with 0.0804; and `CN(C)C(=O)[C@]1(Cc2ccccc2)N=C(c2ccc(OCCCO)cc2)O[C@@H]1c1ccccc1`, with 0.0184; and `COc1ccc(C#Cc2ccc3c(c2)[C@]2(C(=O)N3)[C@H](C(=O)Nc3nc4ccccc4s3)[C@H]3C(=O)O[C@H](c4ccccc4)[C@H](c4ccccc4)N3[C@@H]2c2ccc(OCCO)cc2)cc1`, with 0.153.
`CCOC(=O)C[C@H]1[C@H](OC(=O)c2ccc(C(=O)c3ccccc3)cc2)[C@@H](NC(=O)c2ccc3ccccc3c2)c2cc(OCCCO)ccc2N1C(=O)c1ccc2ccccc2n1`: the composite z-score is -0.0774.
Then `CN(C)CCCCNC(=O)[C@H]1C[C@H]2C(=O)N[C@@H](Cc3ccccc3)C(=O)N2[C@H]1c1cccc(OCCO)c1`, with -0.128; and `C=C(CC1([C@@H](NP(=O)(c2ccccc2)c2ccccc2)[C@H]2C[C@@H]2CCN(C(=O)OCC)S(=O)(=O)c2ccc(C)cc2)CC1)c1ccccc1`, with 0.199; and `C=C(CCCC)/C(=C/C[C@H](OC(C)=O)c1cccc(OCCO)c1)c1cc(C(=O)OC)ccc1OC`, with -0.0059.
